This is an account of results in PubChem BioAssay (Tox21).

Records with an inconclusive call do not appear. Active and inactive are the calls of the source. Unless noted, calls come from the whole dose curve; as a rule, active = well fitted curve in the direction sought with a large enough effect in the repeat runs; inconclusive = weak or mixed curves; inactive = no such curve, though single readings can be large; an effect the other way counts as inactive or inconclusive.

Test [1] in a line: qHTS assay for small molecule agonists of the p53 signaling pathway (AID 651631; calls by dose curve; note: nearly all actives have a fitted effect of over 15% in size; note: potency is the fitted concentration of half-maximal effect). In outline:
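Stably transfected HCT-116 cells (beta-lactamase behind p53 response elements) get compounds after a 5 h settling period; 16 h later at 37 °C, FRET substrate is loaded and fluorescence read after 2 h.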

Test [2] in a line: qHTS assay for small molecules that induce genotoxicity in human embryonic kidney cells expressing luciferase-tagged ATAD5 (AID 651632). Note: nearly all actives have a fitted effect of over 15% in size. In outline: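 Luminescent reporter readout, HEK293T ATAD5-luc line: 16 hr drug exposure (37C, 5% CO2) followed by Amplite, 30 min RT.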
Test [3] in a line: qHTS assay for small molecule agonists of the p53 signaling pathway - cell viability (AID 651633; calls by dose curve; note: nearly all actives have a fitted effect of over 30% in size; note: potency is the fitted concentration of half-maximal effect). In outline: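 p53RE-bla cells were treated with compound for 16 hours at 37 C. Cytotoxicity was then measured as CellTiter-Glo luminescence after 30 min at room temperature.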
Test [4] in a line: qHTS assay for small molecules that induce genotoxicity in human embryonic kidney cells expressing luciferase-tagged ATAD5 - cell viability (AID 651634; calls by dose curve; note: nearly all actives have a fitted effect of over 25% in size; note: potency is the fitted concentration of half-maximal effect). In outline:
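Viability read: CellTiter-Fluor fluorescence, 30 min at 37C. Cells: HEK293T, luciferase-tagged ATAD5. Exposure: 15.5 hr, 37C, 5% CO2, compound or DMSO vehicle.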

Test [5] can be described thus: qHTS assay for small molecule disruptors of the mitochondrial membrane potential - cell viability (AID 720634; calls by dose curve;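 note: human HepG2 liver cancer cells; series mostly up to about 83 µM; nearly all actives have a fitted effect of over 20% in size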). In outline: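 HepG2, 1 hr compound, 37 C. ATP luminescence via CellTiter-Glo, 30 min RT, same well as m-MPI.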
Test [6] in a line: qHTS assay for small molecule disruptors of the mitochondrial membrane potential (AID 720635). Note: potency is the fitted concentration of half-maximal effect. Put shortly:
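HepG2 cells exposed to compound 1 hr at 37C, then Mito-MPS dye 30 min. Ratio read of aggregate (540/590 nm) versus monomer (490/535 nm) fluorescence.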

Test [7] is described as follows: qHTS assay to test for compound auto fluorescence at 590 nm (red) in HepG2 cells (AID 720674). In outline: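 Seeding: 2,000 HepG2 cells/well, MEM/10% FBS, overnight 37 C. Dosing: compound vs DMSO. Incubation: 1 hr, 37 C, 5% CO2. Read: fluorescence 540 ex/590 em, Rose Bengal sodium as red reference.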
Test [8] in a line: qHTS assay to test for compound auto fluorescence at 535 nm (green) in HepG2 cells (AID 720675).
Test [9] can be described thus: qHTS assay to test for compound auto fluorescence at 460 nm (blue) in HEK293 cells (AID 720678). Put shortly:
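After cell attachment (4-5 hr, 37C), compounds were pinned onto HEK293 monolayers in 10% dialyzed FBS medium. The blue channel (405/460 nm) was read following overnight culture. Equivalency was calculated against triamterene.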

Test [10] can be described thus: qHTS assay to test for compound auto fluorescence at 590 nm (red) in HEK293 cells (AID 720679). In outline: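 Plates of HEK293 cells (10% dialyzed FBS) are treated with 23 nL compound or DMSO vehicle after a 4-5 hr attachment period, incubated overnight at 37C, and read for red fluorescence at 540/590nm.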
The nature of test [11]: qHTS assay to test for compound auto fluorescence at 535 nm (green) in HEK293 cells (AID 720680).
Test [12] in a line: qHTS assay to test for compound auto fluorescence at 460 nm (blue) in HEK293 cell free culture (AID 720681). Put shortly: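 Compounds were added to cell-free DMEM with 10% FBS and fluorescence read directly. The blue channel used 405 nm excitation and 460 nm emission, with triamterene as the reference fluorophore.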
Test [13] in a line: qHTS assay to test for compound auto fluorescence at 535 nm (green) in HEK293 cell free culture (AID 720682). Put shortly:
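Using fluorescein as calibrant, autofluorescence was quantified at 485/535 nm in cell-free DMEM containing 10% FBS after pintool addition of compound or vehicle.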

Test [14] is described as follows: qHTS assay to test for compound auto fluorescence at 590 nm (red) in HEK293 cell free culture (AID 720683). In outline: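 Cell-free wells of DMEM with 10% FBS received compound, and intrinsic fluorescence was read at excitation/emission 540/590 nm. Values expressed as equivalence to Rose Bengal sodium.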
Test [15] in a line: qHTS assay to test for compound auto fluorescence at 590 nm (red) in HepG2 cell free culture (AID 720684). In outline:
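Compounds are added to culture medium (MEM, 10% FBS) lacking cells, then fluorescence is read at excitation 540 nm, emission 590 nm, with Rose Bengal sodium as the equivalency standard.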

Test [16] can be described thus: qHTS assay to test for compound auto fluorescence at 460 nm (blue) in HepG2 cell free culture (AID 720685). Put shortly: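 Compound (23 nL) or DMSO pinned into cell-free MEM with 10% FBS; blue fluorescence read at 405/460 nm excitation/emission, expressed as auto-fluorescence equivalency to triamterene.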
Test [17] is described as follows: qHTS assay to test for compound auto fluorescence at 535 nm (green) in HepG2 cell free culture (AID 720686).
Test [18] is described as follows: qHTS assay to test for compound auto fluorescence at 460 nm (blue) in HepG2 cells (AID 720687). In outline: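 HepG2 cells in MEM with 10% FBS, attached overnight at 37 C, were exposed to compound or DMSO for 1 hr at 37 C, 5% CO2. Blue fluorescence was read at 405/460 nm, with triamterene as reference fluorophore.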
Test [19] has as its target Glucocorticoid receptor (Homo sapiens) (UniProt P04150). Kind of test: qHTS assay to identify small molecule agonists of the glucocorticoid receptor (GR) signaling pathway (AID 720691; active = well fitted activation curve with a large enough effect in the signal ratio in the repeat runs, not every such curve was filed as active; the % refers to the signal ratio). In outline: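 qHTS in GR-bla HeLa cells: 4 h settling at 37 C/5% CO2, 18 h compound incubation at 37 C, 2 h LiveBLAzer B/G FRET substrate at room temperature, fluorescence intensity measured.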

For test [20] the target is unchanged. The experiment in a line: qHTS assay to identify small molecule antagonists of the glucocorticoid receptor (GR) signaling pathway (AID 720692; active = well fitted inhibition curve with a large enough effect in the signal ratio in the repeat runs, not every such curve was filed as active; the % refers to the signal ratio). In outline: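 Inhibition of glucocorticoid signalling is measured in HeLa cells with a GRE-controlled beta-lactamase reporter; cells are co-treated with compound and 5 nM dexamethasone (final) for 18 h before FRET substrate readout.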

Sequence of Glucocorticoid receptor (Homo sapiens) (P04150 whole entry, looked up): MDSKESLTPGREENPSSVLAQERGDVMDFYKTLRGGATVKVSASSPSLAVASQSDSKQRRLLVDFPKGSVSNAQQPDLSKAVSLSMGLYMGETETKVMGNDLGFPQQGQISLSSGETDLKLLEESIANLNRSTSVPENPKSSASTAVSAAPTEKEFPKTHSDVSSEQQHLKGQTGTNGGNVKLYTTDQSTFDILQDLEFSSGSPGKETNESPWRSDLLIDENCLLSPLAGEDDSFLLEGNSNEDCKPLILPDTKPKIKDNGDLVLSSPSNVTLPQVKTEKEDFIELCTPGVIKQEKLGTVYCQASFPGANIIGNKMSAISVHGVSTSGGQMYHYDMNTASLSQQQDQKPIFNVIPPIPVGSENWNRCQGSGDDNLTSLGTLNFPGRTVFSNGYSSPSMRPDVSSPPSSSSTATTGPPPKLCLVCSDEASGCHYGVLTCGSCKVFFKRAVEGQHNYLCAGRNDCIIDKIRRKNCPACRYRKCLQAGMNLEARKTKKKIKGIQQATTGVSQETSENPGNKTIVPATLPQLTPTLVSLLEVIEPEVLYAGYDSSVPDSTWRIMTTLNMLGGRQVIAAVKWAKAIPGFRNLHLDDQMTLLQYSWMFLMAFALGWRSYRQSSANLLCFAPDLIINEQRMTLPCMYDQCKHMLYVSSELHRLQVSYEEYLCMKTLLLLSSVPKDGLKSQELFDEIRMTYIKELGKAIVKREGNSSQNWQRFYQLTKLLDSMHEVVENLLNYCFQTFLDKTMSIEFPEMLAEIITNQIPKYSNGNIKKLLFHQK

With `Cn1cc[n+](C)c1` (tested in a mixture with another compound), the Potency result in test [1], in test [2], in test [3], in test [4], in [5] and in test [6] was “inactive” each time. For the same molecule, the call in [7], in test [8], in test [9], in test [10], in test [11] and in [12] was inactive. Moreover, the outcome in [13], in [14], in [15], in test [16], in [17] and in test [18] was inactive.

On to `II`, for which the Potency result in test [1], in test [2], in [3], in [4], in test [5] and in [20] was “inactive” each time. Also, the Potency in [6] is 19.3 µM (active). The molecule was classed as inactive in test [7], in [8], in test [9], in test [10], in test [11] and in test [12]. The result in test [13], in [14], in [15], in test [16], in test [17] and in test [18] was inactive. Moreover, the outcome in test [19] was inactive.

For `N#CCc1ccccc1`, the Potency result in test [1], in test [2], in [3], in [4] and in test [5] was “inactive” each time. The result in test [7], in test [8], in test [9], in test [10], in [11] and in test [12] was inactive. Further, the call in test [13], in test [14], in test [15], in test [16], in test [17] and in [18] was inactive.

Turning to `O=[N+]([O-])c1ccccc1CCl`, the Potency entry in [1], in test [2], in [3], in [4], in test [5] and in [6] was “inactive” in each case. For the same molecule, the Potency result in test [20] is “inactive”. Also, the molecule was classed as inactive in [7], in test [8], in test [9], in [10], in test [11] and in test [12]. Moreover, the result in test [13], in test [14], in test [15], in test [16], in [17] and in test [18] was inactive. In addition, the result in test [19] was inactive.

On to `IC(I)=C(I)I`, for which the Potency in test [1] is 12.2 µM (active); in test [3], 48.6 µM (active); in test [4] it was 27.3 µM (active); in test [6], 4.33 µM (active). Further, the Potency entry in test [2] and in [5] was “inactive” in each case. Besides, the outcome in test [7], in [8], in test [9], in test [10], in test [11] and in test [12] was inactive. Moreover, the result in [13], in test [14], in test [15], in test [16] and in [17] was inactive.

Regarding `ClCc1ccccc1`, the Potency entry in [1], in test [2], in test [3], in test [4], in [5] and in test [6] was “inactive” throughout. The molecule was classed as inactive in test [7], in test [8], in test [10], in [11], in test [12] and in test [13]. In addition, the molecule was classed as inactive in test [14], in [15], in test [16], in test [17] and in test [18].

On to `Nc1ccc(N=Nc2ccc(-c3ccc(N=Nc4c(S(=O)(=O)O)cc5cc(S(=O)(=O)O)c(N=Nc6ccccc6)c(O)c5c4N)cc3)cc2)c(N)c1`, for which the Potency result in test [1], in test [2], in test [3], in test [4] and in test [5] was “inactive” each time. Moreover, the Potency in test [6] was 6.24 µM (active). In addition, the result in test [8], in test [9], in test [10], in test [11], in test [12] and in test [14] was inactive. Besides, the molecule was classed as inactive in [15], in test [16], in test [17], in test [18] and in test [19].

For the molecule `C=CCC1([C@H](C)CCC)C(=O)NC(=O)NC1=O`, the Potency result in test [1], in test [2], in test [3], in [4], in test [5] and in test [6] was “inactive” throughout. In addition, the Potency entry in test [20] is “inactive”. The result in [7], in [8], in [9], in test [10], in test [11] and in test [12] was inactive. Further, the molecule was classed as inactive in [13], in test [14], in test [15], in [16], in test [17] and in test [18]. Besides, the molecule was called inactive in [19].
